Source: PMC7819943, “Rice protein-binding microarrays: a tool to detect cis-acting elements near promoter regions in rice”
Over roughly 35,000 sequences, “fluorescence intensity (a.u.)” has its median near 10,000; the highest 2% begin near 52,000. This excerpt belongs to a sample that is enriched for the highest values.

The sequences below were run against T1, OsWOX13 (Oryza sativa, UniProt Q5QMM3 1-267) (assay: protein-binding microarray (RPBM); PBS, 2% BSA, 51.3 ng/ul salmon testes DNA, 50 uM zinc acetate, 200 nM TF, 25 C, 1 h; high values mean tight binding). Conditions: protein: recombinant; tags: N-terminal polyhistidine and DsRed monomer fusion (pET32a); label: CyDye5-dUTP incorporated in the synthesized complementary strand; 3' TTTTT single-stranded linker to array surface; dsDNA, one strand shown.
T1 sequence: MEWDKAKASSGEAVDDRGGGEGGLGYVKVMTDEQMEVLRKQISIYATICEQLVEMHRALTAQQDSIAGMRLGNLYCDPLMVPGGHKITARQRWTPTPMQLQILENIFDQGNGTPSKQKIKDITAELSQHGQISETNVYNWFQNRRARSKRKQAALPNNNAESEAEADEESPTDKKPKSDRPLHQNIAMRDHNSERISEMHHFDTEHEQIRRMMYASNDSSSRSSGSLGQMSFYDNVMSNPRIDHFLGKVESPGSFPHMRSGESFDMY
Procedure, shortened: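 In PBS with 2% BSA, salmon testes DNA and 50 µM zinc acetate, 200 nM protein was incubated on a custom Agilent array at 25 °C for 1 h and then washed off. The array had been made double-stranded by primer extension with Cy5-dUTP and blocked with 2% BSA. The proteins were transcription factors fused N-terminally to polyhistidine and DsRed, expressed in E. coli BL21-CodonPlus and purified on Ni–NTA. The binding signal is per-feature fluorescence intensity (arbitrary units) from an Axon 4000B scanner.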
“ATTATTGATTTGATGAAACTAATTTAGTATTATAAATATTCGGAGTCACCTAGTGCAG” was tested, and the binding signal was 34600 fluorescence intensity (a.u.). “ACACTAATAGGTCATGTCCATTTCCATCCCATTTCCATTGCGGAGTCACCTAGTGCAG” was tested, and the binding signal was 7050 fluorescence intensity (a.u.). For “TGAATAATTGACAATTTAACCAGACCATTAATTAATTGTTCGGAGTCACCTAGTGCAG”, the binding signal was 62400 fluorescence intensity (a.u.). For “GCCATATGATTATTTAATCTGATCCGGAGGATTAAACAAGCGGAGTCACCTAGTGCAG”, the binding signal was 14100 fluorescence intensity (a.u.). “CTAGACATATATATTTATCTAGATTCATTAACATCCATATCGGAGTCACCTAGTGCAG” was tested, and the binding signal was 5320 fluorescence intensity (a.u.). “TAGAGAGATTGATATTTCATGTGCTCTAGAGATGGTTGAGCGGAGTCACCTAGTGCAG” was tested, and the binding signal was 28900 fluorescence intensity (a.u.). “AAACCATTAGCGCATAATTTATTGAGTTTTAATTATTTCACGGAGTCACCTAGTGCAG” was tested, and the binding signal was 6070 fluorescence intensity (a.u.). “GTTATGATTAATTGCGCCATTAGGATATTAATTAATCTGGCGGAGTCACCTAGTGCAG” was tested, and the binding signal was 54500 fluorescence intensity (a.u.). In the case of “GCCTGATTATCCATTGTTCATCCTGCCATATTGATTTCAGCGGAGTCACCTAGTGCAG”, the binding signal is reported as 30300 fluorescence intensity (a.u.). For “CATAATTAGCGGTTGATTACTGTAGCATCACTGTAACAAACGGAGTCACCTAGTGCAG”, the binding signal was 29600 fluorescence intensity (a.u.). “AACTAAAACACAGAAATTGATAGTCCAGCAAAACTAGCCCCGGAGTCACCTAGTGCAG” was tested, and the binding signal was 5180 fluorescence intensity (a.u.). For “ATCTCCAAAATTTTAAATTTTAATTAAAACCTAACTTACACGGAGTCACCTAGTGCAG”, the binding signal was 6930 fluorescence intensity (a.u.). In the case of “ACAATTAATTTAATTAAATTGAGGTCAGCCATGCATGCAGCGGAGTCACCTAGTGCAG”, the binding signal is reported as 64800 fluorescence intensity (a.u.). For “GTAATTAATTAACATTGCAATTAAGCACATAAGTTAATCACGGAGTCACCTAGTGCAG”, the binding signal was 27000 fluorescence intensity (a.u.). With “CCTCATCCCTGATTGTGATTTTCTTTCCACACCACCCGGACGGAGTCACCTAGTGCAG” the binding signal was 19500 fluorescence intensity (a.u.). “TAGAATTACTTACTAAATTGCTTGTTATATTGAAGATATTCGGAGTCACCTAGTGCAG” was tested, and the binding signal was 5790 fluorescence intensity (a.u.). For “TTAATTATTGTGAGTAATAGATTAACGACACACGTGTTGACGGAGTCACCTAGTGCAG”, the binding signal was 23300 fluorescence intensity (a.u.). With “AATTTGAATTTTGTTAAGTTAAATTTGATGAACTGGGGCCCGGAGTCACCTAGTGCAG” the binding signal was 5490 fluorescence intensity (a.u.). For “CTGTTCACACGGATTGATCATTGATGGATCCATGCTGATGCGGAGTCACCTAGTGCAG”, the binding signal was 9220 fluorescence intensity (a.u.). For “ATTTTAATTTTAATTATTAATACTCCATTAGCATTTAGTTCGGAGTCACCTAGTGCAG”, the binding signal was 18200 fluorescence intensity (a.u.). “ACCAAGTAATTGATATCTAGAAATCCGATACCTAGTACCACGGAGTCACCTAGTGCAG” was tested, and the binding signal was 55000 fluorescence intensity (a.u.). In the case of “TAAGGTGCAGATTGATTTGCCATCCCAGAGCAGCAGCTTGCGGAGTCACCTAGTGCAG”, the binding signal is reported as 29500 fluorescence intensity (a.u.). With “GATGATTTGATTAGATTAGGTTAGGTTTGTTATTCACCTACGGAGTCACCTAGTGCAG” the binding signal was 65500 fluorescence intensity (a.u.). “GATTCAATGATGGATTTAATAAAACTAATTTGGTATTGCTCGGAGTCACCTAGTGCAG” was tested, and the binding signal was 18700 fluorescence intensity (a.u.). In the case of “CACTTAATCATATTCATCATATTCAAACGGGACCTAAGGGCGGAGTCACCTAGTGCAG”, the binding signal is reported as 8880 fluorescence intensity (a.u.). With “ACAATGATTGGGTCTTAAGATTTTCTTTAATTATTCGACGCGGAGTCACCTAGTGCAG” the binding signal was 58300 fluorescence intensity (a.u.). In the case of “TCTGATTTAACTGCATTGCATTTGTGTCATTGACATGTGGCGGAGTCACCTAGTGCAG”, the binding signal is reported as 42600 fluorescence intensity (a.u.). In the case of “ACATTCATATTGATGTTAATGATTCTAGACATATATATCTCGGAGTCACCTAGTGCAG”, the binding signal is reported as 4710 fluorescence intensity (a.u.). In the case of “CGTAAACAAATAGGTCCAACATAATTTAACCTTCATAGAGCGGAGTCACCTAGTGCAG”, the binding signal is reported as 5570 fluorescence intensity (a.u.). “AGACGCATCTCCTCAATCATGCATCAACGTGCGTCATCTGCGGAGTCACCTAGTGCAG” was tested, and the binding signal was 3790 fluorescence intensity (a.u.). In the case of “GTTGCATATCAATCATCAAGAATCTCTTCAGAAAGAGGAGCGGAGTCACCTAGTGCAG”, the binding signal is reported as 14000 fluorescence intensity (a.u.). For “GTTAAATTTAAACTTGTATATTTGTGAAGTGATACATCACCGGAGTCACCTAGTGCAG”, the binding signal was 17300 fluorescence intensity (a.u.). With “ACACAACTTGTTAATTTGACCTGTAGCCCCATCATGTACACGGAGTCACCTAGTGCAG” the binding signal was 3150 fluorescence intensity (a.u.). For “ATTCATGAATATATGAAACCTGATTGCAAATGTGCAAATCCGGAGTCACCTAGTGCAG”, the binding signal was 4970 fluorescence intensity (a.u.). With “TTGTAATTGATTGTGGCCCATCAACTATTGCCATCACTGGCGGAGTCACCTAGTGCAG” the binding signal was 64900 fluorescence intensity (a.u.). In the case of “ATATTGATTGCATAAAGAAAGTTCGGTCCTGTTCACTTTGCGGAGTCACCTAGTGCAG”, the binding signal is reported as 39900 fluorescence intensity (a.u.). With “TGCCTAATTGTTGCCATTGATTTGTTAGCCACACCTTTGGCGGAGTCACCTAGTGCAG” the binding signal was 40300 fluorescence intensity (a.u.). For “TGTTAGACTATGCCATCAATTGTAATTGTTGGTTCTGATGCGGAGTCACCTAGTGCAG”, the binding signal was 4250 fluorescence intensity (a.u.). “TTTGATTGATGGCCATAAGTTGCCACACTTTGCCACACTTCGGAGTCACCTAGTGCAG” was tested, and the binding signal was 53800 fluorescence intensity (a.u.). With “GCAAAATTGGTTTCATCAACTATTGAGTGGGTGTGCACTGCGGAGTCACCTAGTGCAG” the binding signal was 9640 fluorescence intensity (a.u.). For “TCAAATAATTAGAAGGGGTGAGACTTCGAATCCAAGTCGTCGGAGTCACCTAGTGCAG”, the binding signal was 14400 fluorescence intensity (a.u.). For “TAATTATTGAACACACTAATTAAGTATTACGATGCACCTCCGGAGTCACCTAGTGCAG”, the binding signal was 6340 fluorescence intensity (a.u.). With “ACAATTGAATGATTGATTGCAGCTCAAGCTTCAATCCGCACGGAGTCACCTAGTGCAG” the binding signal was 63900 fluorescence intensity (a.u.). With “TAGATAGATAGAATTGAATGGTGACCTCAGCTCCAGCTTCCGGAGTCACCTAGTGCAG” the binding signal was 16200 fluorescence intensity (a.u.). In the case of “TGTGAATGTTGTGATTGAGGTGGTATCAGTATCATATCCGCGGAGTCACCTAGTGCAG”, the binding signal is reported as 27000 fluorescence intensity (a.u.). In the case of “GGTGAATTGAATGGTTGATTGCCTATCTCATCTTCCGCAGCGGAGTCACCTAGTGCAG”, the binding signal is reported as 64100 fluorescence intensity (a.u.). “TAATCTTGAATTATTGATTTATTTATGGCTTCAGCTTTCACGGAGTCACCTAGTGCAG” was tested, and the binding signal was 7480 fluorescence intensity (a.u.). With “AGAGGATTGATGAATGCAGCTGCAAGCACAGCACGCAGTACGGAGTCACCTAGTGCAG” the binding signal was 13600 fluorescence intensity (a.u.). In the case of “TCTCTTACTCTTGTTGATTGACACCGGTCATCAGTAGTTCCGGAGTCACCTAGTGCAG”, the binding signal is reported as 43200 fluorescence intensity (a.u.). In the case of “CAAAATTAACTTGCGCGCCACTCTGCCTCTCAACCCTTCACGGAGTCACCTAGTGCAG”, the binding signal is reported as 8740 fluorescence intensity (a.u.). In the case of “AACAATTGACAAACTGATTCTGCTCGCCTCTGTCCCCTTTCGGAGTCACCTAGTGCAG”, the binding signal is reported as 46800 fluorescence intensity (a.u.). For “TTGATTGGGTCTGTGGTGGAACAGGACGATCATACATCACCGGAGTCACCTAGTGCAG”, the binding signal was 21000 fluorescence intensity (a.u.). With “GAGCTCAGCTTGCAGGGAGCTTGGGTGTGTGATCATACACCGGAGTCACCTAGTGCAG” the binding signal was 63900 fluorescence intensity (a.u.). In the case of “ATATATATATATATATATATACATACATATACACACACACCGGAGTCACCTAGTGCAG”, the binding signal is reported as 7300 fluorescence intensity (a.u.).
